Compounds without any hit were thinned out: in the full panel of roughly 83,000, 20% have a hit.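 48-hour exposure, single concentration, 96-well plates; percent growth endpoint where 0 means no net growth. Active: below 10.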 Values without a mark were called inactive. Calls of active or inactive are those of the source.
System: ACHN renal
Experiment: NCI-60 one-dose screen, 48 h (100 = growth as untreated, 0 = no growth, -100 = all killed)
Details: 10 µM
Description: Growth inhibition of the ACHN human tumor cell line is measured as a screen for anti-cancer activity. Cells are grown in 96 well plates and exposed to the test compound for 48 hours. Compounds are tested at a single concentration, which is 10^-5 M for most compounds. The reported endpoint is percent growth (GI% or GIPRCNT), where numbers from 0 - 100% represent growth inhibition, and numbers from -100% - 0 represent cell death. For example, a value of 40 represents 60% growth inhibition. A value of 0 means no net growth occurred over the course of the experiment. A value of -40 indicates 40% of cells at the beginning of the experiment died by the end of the experiment. A value of -100 means all cells are dead at the end of the experiment.
NCI-60 Human Tumor Cell Lines Screen was performed using the standard one-dose NCI protocol, which is described in more detail at https://dtp.cancer.gov/discovery_development/nci-60/default.htm.
Compounds with GIPRCNT values below 10 were considered active. Activity score was based on GIPRCNT using the following formula: […]
Score is 0 for GIPRCNT values of 100 or above, 50 for GIPRCNT values of 0, and 100 for GIPRCNT values of -100.

In order of rising growth:
1. CCC(=O)N1C/C(=C/c2ccc(OC)cc2)C(=O)/C(=C/c2ccc(OC)cc2)C1  28.4%
2. COc1ccc(-c2nc(-c3nc4cc(Cl)c(Cl)cc4[nH]3)c3ccccn23)cc1  28.5%
3. O=C(Nc1cccc(-n2cc(-c3ccncc3)c(-c3ccc(O)c(Cl)c3)n2)c1)c1ccc(N2CCOCC2)c(C(F)(F)F)c1  29.3%
4. CC/C(=C(/c1ccc(OCCN(C)C)cc1)c1ccc(OC(=O)CCC(=O)c2c(C)[nH]c(/C=C3\N=C(c4ccc[nH]4)C=C3OC)c2C)cc1)c1ccccc1  30.4%
5. O=C(Nc1cccc(-n2cc(-c3ccncc3)c(-c3cc(O)cc(Cl)c3)n2)c1)c1cc(C(F)(F)F)cc(C(F)(F)F)c1  37.7%
6. COc1cc(C2CC(c3ccc(Nc4ccnc5cc(Cl)ccc45)cc3)=NN2c2ccc(Cl)cc2)cc(OC)c1OC (stereo not given)  38%
7. O=S(=O)(NCCCNc1nccc(-c2c(-c3ccc(F)cc3)nc3sccn23)n1)c1ccc2ccccc2c1  39%
8. O=C(Nc1ccccc1)Nc1cccc(-n2cc(-c3ccncc3)c(-c3ccc(O)c(Cl)c3)n2)c1  43.1%
9. CCN(CC)CCC(CNc1c(C)cnc2cc(Cl)ccc12)c1ccc(Cl)c(Cl)c1 (stereo not given)  54.8%
10. O=C(Nc1ccncc1)C(=O)c1cn(S(=O)(=O)c2ccc(F)cc2)c2ccccc12  57.7%
11. Oc1[nH]c2ccc(Cl)cc2c1/C=c1/ccc2c(c1)N=C(c1cccs1)N=2  58%
12. O=C(Nc1ccc(Cl)c(Cl)c1)Nc1c(Oc2ccc(Cl)c(Cl)c2)ccc(Cl)c1S(=O)(=O)O  61.2%
13. COc1ccc(C2=Nc3c(C)nn(-c4ccccc4)c3NC(c3ccc(Oc4ccnc5cc(Cl)ccc45)c(OC)c3)C2)cc1 (stereo not given)  76.4%
14. O=C(CSSCC(=O)c1ccc(Cl)cc1)c1ccc(Cl)cc1  82.1%
15. Cc1ccc(Nc2nnc(-c3cc(-c4ccncc4)n(-c4ccccc4)n3)s2)cc1  83%
16. CC/C(=C(/c1ccc(OCCN(C)C)cc1)c1ccc(OC(=O)CCCCCCCCC(=O)c2c(C)[nH]c(/C=C3\N=C(c4ccc[nH]4)C=C3OC)c2C)cc1)c1ccccc1  87.6%
17. c1ccc2c(c1)oc1c3cccnc3ccc21  87.9%
18. CCN1CCCC1CNC(=O)c1ncc(-c2ccc(C(F)(F)F)cc2)c(NC2CCCCCC2)n1 (stereo not given)  93.5%
19. COc1cc2nc(Nc3cccc(C(=O)O)c3)nc(N)c2cc1OC  93.9%
20. CCCCOc1ccc(NC(=O)Nc2nnc(C)s2)cc1  94.5%
21. S=c1[nH]ccn1-c1c(Cl)cccc1Cl  101%
22. CN1c2ccccc2[C@]2(Cc3ccccc3)Cc3ccccc3N[C@H]12  103%
23. CSc1nc(=O)n(Cc2ccc(Cl)cc2)c(=O)[nH]1  103%
24. CCCCCCCCCCCCC1C/C=C\CCCC(=O)O1 (stereo not given)  104%
25. CCCCCCCNc1nc(C=O)ncc1-c1ccc(C(F)(F)F)cc1  104%
26. O=C(O)C(SC(C(=O)O)c1ccccc1)c1ccccc1 (stereo not given)  104%
27. CC(=O)N1N=C(c2ccc(Cl)cc2)CC1c1sc(Cl)nc1Cl (stereo not given)  105%
28. COc1ccc([N+](=O)[O-])c(C(=O)O)c1  105%
29. C[C@]12CC[C@@H]3c4ccc(O)cc4C[C@@H](O)[C@H]3[C@@H]1CC[C@@H]2O  105%
30. c1ccc([C@H]2CN3CCSC3=N2)cc1  107%
31. O=C1C(c2ccccc2)C2C=CC(C2)N1O (stereo not given)  107%
32. CCOC(=O)c1ccc(NC(=O)Nc2ncc(Cl)cc2Cl)cc1  107%
33. Cc1cn(C2CCCCO2)c(=O)nc1NO (stereo not given)  110%
34. O=C(NC(Cc1ccc(O)cc1)C(=O)N=Nc1c(O)[nH]c2ccccc12)c1ccccc1 (stereo not given)  114%
35. CC/C(C)=C(\C)C(=O)O  116%
36. CCCCCCCC(C)NCCO (stereo not given)  117%

In the case of `COc1ccc2c(c1)C(=O)c1c-2c(OCCN(C)C)nc2ccccc12`, the growth is reported as 9.68% (active).
For `C=C(NC(=O)C(=C)NC(=O)c1csc(C2=NC3c4csc(n4)C4NC(=O)c5csc(n5)C(C(C)(O)C(C)O)NC(=O)C5CSC(=N5)/C(=C/C)NC(=O)C(C(C)O)NC(=O)c5csc(n5)C3(CC2)NC(=O)C(C)NC(=O)C(=C)NC(=O)C(=C)NC(=O)C(C(C)C)NC2C=Cc3c(C(C)O)cc(nc3C2O)C(=O)OC4C)n1)C(N)=O` (stereo not given), the growth was -26.8% (active).
`CC1(C)OC2=C(CC1Br)C(=O)C(=O)c1ccccc12` (stereo not given) was tested, and the growth was -91.7% (active).
For `O=C(Nc1cccc(-n2cc(-c3ccncc3)c(-c3ccc(O)c(Cl)c3)n2)c1)Nc1ccc(Cl)c(Cl)c1`, the growth was 9.03% (active).

From PubChem BioAssay (NCI)
